From article PMC5540273 (PLoS ONE, 2017)
Like-named read-outs stand apart in the source and are kept apart here.

Legend:
FYN = conditions: concentration: 1 μM, replicates: in singlicate; n = 1
GAK = conditions: concentration: 1 μM, replicates: in singlicate; n = 1
GCN2(Kin.Dom.2,S808G) = system: T1, GCN2(Kin.Dom.2,S808G); conditions: concentration: 1 μM, replicates: in singlicate; n = 1
T1 construct: gene EIF2AK4

GRK1 = conditions: concentration: 1 μM, replicates: in singlicate; n = 1
GRK2 = system: T2, GRK2; conditions: concentration: 1 μM, replicates: in singlicate; n = 1
T2 construct: gene ADRBK1

GRK3 = system: T3, GRK3; conditions: concentration: 1 μM, replicates: in singlicate; n = 1
T3 construct: gene ADRBK2

GRK4 = conditions: concentration: 1 μM, replicates: in singlicate; n = 1
GRK7 = conditions: concentration: 1 μM, replicates: in singlicate; n = 1
GSK3A = conditions: concentration: 1 μM, replicates: in singlicate; n = 1
GSK3B = conditions: n = 1
HASPIN = system: T4, HASPIN; conditions: concentration: 1 μM, replicates: in singlicate; n = 1
T4 construct: gene GSG2

HCK = conditions: concentration: 1 μM, replicates: in singlicate; n = 1
HIPK1 = conditions: concentration: 1 μM, replicates: in singlicate; n = 1
HIPK2 = conditions: concentration: 1 μM, replicates: in singlicate; n = 1
HIPK3 = conditions: concentration: 1 μM, replicates: in singlicate; n = 1
HIPK4 = conditions: concentration: 1 μM, replicates: in singlicate; n = 1
HPK1 = conditions: concentration: 1 μM, replicates: in singlicate; n = 1
HUNK = conditions: concentration: 1 μM, replicates: in singlicate; n = 1
ICK = conditions: concentration: 1 μM, replicates: in singlicate; n = 1
IGF1R = conditions: concentration: 1 μM, replicates: in singlicate; n = 1
[1] = concentration: 1 μM, replicates: in singlicate
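Also: KINOMEscan kinase panel screen.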

SMILES: Cl.Cl.NCC(NCc1ccc(-c2ccnc3[nH]ccc23)s1)c1ccccc1 (centres unmarked) [GSK1321565]
- %Inh (FYN): 0%
- %Inh (GAK): 34%
- %Inh (GCN2(Kin.Dom.2,S808G)): 0%
- %Inh (GRK1): 50%
- %Inh (GRK2): 0%
- %Inh (GRK3): 37%
- %Inh (GRK4): 82%
- %Inh (GRK7): 83%
- %Inh (GSK3A): 0%
- %Inh (GSK3B; [1]): 0%
- %Inh (HASPIN): 99.8%
- %Inh (HCK): 0%
- %Inh (HIPK1): 53%
- %Inh (HIPK2): 55%
- %Inh (HIPK3): 71%
- %Inh (HIPK4): 49%
- %Inh (HPK1): 66%
- %Inh (HUNK): 0%
- %Inh (ICK): 0%
- %Inh (IGF1R): 0%

SMILES: Clc1ccc(-c2nn3ncccc3c2-c2ccnc(Nc3ccc4c(c3)OCCO4)n2)cc1 [GW829116]
- %Inh (FYN): 0%
- %Inh (GAK): 68%
- %Inh (GCN2(Kin.Dom.2,S808G)): 6%
- %Inh (GRK1): 0%
- %Inh (GRK2): 0%
- %Inh (GRK3): 0%
- %Inh (GRK4): 0%
- %Inh (GRK7): 0%
- %Inh (GSK3A): 24%
- %Inh (GSK3B; [1]): 0%
- %Inh (HASPIN): 0%
- %Inh (HCK): 54%
- %Inh (HIPK1): 14%
- %Inh (HIPK2): 0%
- %Inh (HIPK3): 0%
- %Inh (HIPK4): 0%
- %Inh (HPK1): 0%
- %Inh (HUNK): 50%
- %Inh (ICK): 0%
- %Inh (IGF1R): 0%

SMILES: C[C@@H](Oc1cc(-n2cnc3cc(-c4ccnc(NCCS(C)(=O)=O)c4)ccc32)sc1C(N)=O)c1ccccc1Cl [GSK907232]
- %Inh (FYN): 14%
- %Inh (GAK): 64%
- %Inh (GCN2(Kin.Dom.2,S808G)): 71%
- %Inh (GRK1): 0%
- %Inh (GRK2): 0%
- %Inh (GRK3): 39%
- %Inh (GRK4): 82%
- %Inh (GRK7): 0%
- %Inh (GSK3A): 0%
- %Inh (GSK3B; [1]): 16%
- %Inh (HASPIN): 26%
- %Inh (HCK): 34%
- %Inh (HIPK1): 0%
- %Inh (HIPK2): 0%
- %Inh (HIPK3): 7%
- %Inh (HIPK4): 20%
- %Inh (HPK1): 87%
- %Inh (HUNK): 0%
- %Inh (ICK): 19%
- %Inh (IGF1R): 0%

SMILES: COc1cccc(C2=C(Nc3ccc(Cl)c(C(=O)O)c3)C(=O)NC2=O)c1 [SB-390769]
- %Inh (FYN): 17%
- %Inh (GAK): 8%
- %Inh (GCN2(Kin.Dom.2,S808G)): 100%
- %Inh (GRK1): 100%
- %Inh (GRK2): 0%
- %Inh (GRK3): 59%
- %Inh (GRK4): 14%
- %Inh (GRK7): 0%
- %Inh (GSK3A): 56%
- %Inh (GSK3B; 1 µM): 34%
- %Inh (HASPIN): 0%
- %Inh (HCK): 0%
- %Inh (HIPK1): 7%
- %Inh (HIPK2): 0%
- %Inh (HIPK3): 11%
- %Inh (HIPK4): 0%
- %Inh (HPK1): 55%
- %Inh (HUNK): 0%
- %Inh (ICK): 10%
- %Inh (IGF1R): 26%

SMILES: Cn1cc(-c2ccc3c(c2)CCN3C(=O)Cc2cccc(Cl)c2)c2c(N)ncnc21 [GSK2606590]
- %Inh (FYN): 27%
- %Inh (GAK): 33%
- %Inh (GCN2(Kin.Dom.2,S808G)): 43%
- %Inh (GRK1): 5%
- %Inh (GRK2): 0%
- %Inh (GRK3): 0%
- %Inh (GRK4): 11%
- %Inh (GRK7): 0%
- %Inh (GSK3A): 5%
- %Inh (GSK3B; [1]): 3%
- %Inh (HASPIN): 2%
- %Inh (HCK): 0%
- %Inh (HIPK1): 13%
- %Inh (HIPK2): 0%
- %Inh (HIPK3): 13%
- %Inh (HIPK4): 0%
- %Inh (HPK1): 47%
- %Inh (HUNK): 4%
- %Inh (ICK): 0%
- %Inh (IGF1R): 0%

SMILES: COCCOCCOc1cc2ncc3c4ccc(C#N)cc4[nH]c3c2cc1OC
- %Inh (FYN): 15%
- %Inh (GAK): 99.3%
- %Inh (GCN2(Kin.Dom.2,S808G)): 94.6%
- %Inh (GRK1): 29%
- %Inh (GRK2): 7%
- %Inh (GRK3): 0%
- %Inh (GRK4): 83%
- %Inh (GRK7): 0%
- %Inh (GSK3A): 0%
- %Inh (GSK3B; [1]): 0%
- %Inh (HASPIN): 18%
- %Inh (HCK): 4%
- %Inh (HIPK1): 90.3%
- %Inh (HIPK2): 87%
- %Inh (HIPK3): 87%
- %Inh (HIPK4): 32%
- %Inh (HPK1): 7%
- %Inh (HUNK): 0%
- %Inh (ICK): 41%
- %Inh (IGF1R): 2%

SMILES: Cc1ccc(F)c(C(=O)Nc2cccc(-c3nn4ccccc4c3-c3ccnc(Nc4cccc(F)c4)n3)c2)c1F [GSK361061]
- %Inh (FYN): 58%
- %Inh (GAK): 52%
- %Inh (GCN2(Kin.Dom.2,S808G)): 11%
- %Inh (GRK1): 0%
- %Inh (GRK2): 0%
- %Inh (GRK3): 0%
- %Inh (GRK4): 25%
- %Inh (GRK7): 0%
- %Inh (GSK3A): 12%
- %Inh (GSK3B; [1]): 21%
- %Inh (HASPIN): 1%
- %Inh (HCK): 94.4%
- %Inh (HIPK1): 0%
- %Inh (HIPK2): 0%
- %Inh (HIPK3): 14%
- %Inh (HIPK4): 57%
- %Inh (HPK1): 21%
- %Inh (HUNK): 11%
- %Inh (ICK): 0%
- %Inh (IGF1R): 41%

SMILES: CCc1ccc(-c2ccc3c(c2)-c2c(cnn2C)S(=O)(=O)N3C)cc1
- %Inh (FYN): 3%
- %Inh (GAK): 8%
- %Inh (GCN2(Kin.Dom.2,S808G)): 16%
- %Inh (GRK1): 11%
- %Inh (GRK2): 0%
- %Inh (GRK3): 0%
- %Inh (GRK4): 16%
- %Inh (GRK7): 0%
- %Inh (GSK3A): 0%
- %Inh (GSK3B; [1]): 13%
- %Inh (HASPIN): 0%
- %Inh (HCK): 0%
- %Inh (HIPK1): 0%
- %Inh (HIPK2): 0%
- %Inh (HIPK3): 11%
- %Inh (HIPK4): 8%
- %Inh (HPK1): 17%
- %Inh (HUNK): 0%
- %Inh (ICK): 4%
- %Inh (IGF1R): 4%

SMILES: Cl.c1ccc(-c2ccc3c(Nc4ccc5[nH]ncc5c4)ccnc3c2)nc1 [GW440137]
- %Inh (FYN): 50%
- %Inh (GAK): 68%
- %Inh (GCN2(Kin.Dom.2,S808G)): 0%
- %Inh (GRK1): 0%
- %Inh (GRK2): 0%
- %Inh (GRK3): 22%
- %Inh (GRK4): 0%
- %Inh (GRK7): 0%
- %Inh (GSK3A): 16%
- %Inh (GSK3B; [1]): 17%
- %Inh (HASPIN): 6%
- %Inh (HCK): 16%
- %Inh (HIPK1): 62%
- %Inh (HIPK2): 47%
- %Inh (HIPK3): 51%
- %Inh (HIPK4): 0%
- %Inh (HPK1): 23%
- %Inh (HUNK): 9%
- %Inh (ICK): 0%
- %Inh (IGF1R): 12%

SMILES: O=C(Nc1cccc(Oc2ccc3nc(NC(=O)C4CC4)cn3n2)c1)c1ccccc1C(F)(F)F
- %Inh (FYN): 33%
- %Inh (GAK): 4%
- %Inh (GCN2(Kin.Dom.2,S808G)): 7%
- %Inh (GRK1): 9%
- %Inh (GRK2): 0%
- %Inh (GRK3): 0%
- %Inh (GRK4): 46%
- %Inh (GRK7): 0%
- %Inh (GSK3A): 7%
- %Inh (GSK3B; [1]): 0%
- %Inh (HASPIN): 0%
- %Inh (HCK): 69%
- %Inh (HIPK1): 28%
- %Inh (HIPK2): 0%
- %Inh (HIPK3): 0%
- %Inh (HIPK4): 1%
- %Inh (HPK1): 10%
- %Inh (HUNK): 0%
- %Inh (ICK): 0%
- %Inh (IGF1R): 0%
